In PubChem BioAssay AID1159580 (chemical genetic matrix, 2015):
“And” between values parts separate entries of the source, which are not always exact repeats. Equal entries are not always repeated. Screen size: about 5,500 compounds; about 2,000 (36%) were called active. Inconclusive results (about 18%) are left out. Rule as the data show it: active = normalized growth mostly below about 0.91 (no sharp cut-off); inconclusive = no clear call, values can overlap the other calls; inactive = mostly above about 0.92. Some of the results follow.

Assay: chemical genetic growth profiling, strain panel (AID 1159580);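 also: tested at 20 µM; growth read once vehicle control cultures reached saturation at 30 °C; 1 = growth at the plate median or of vehicle wells; lower values mean less growth of the strain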
Settings: S. cerevisiae deletion strains, growth OD

Measured: normalized growth

CC(=O)Nc1ccc(O)cc1
inactive: locus YAL021C, strain ccr4, active compounds read low 1.02 | locus YAL026C, strain drs2, active compounds read low 1.02 | locus YAL030W, strain snc1, active compounds read low 1.02 | locus YBL061C, strain skt5, active compounds read low 1.02 | locus YBR009C, strain hhf1, active compounds read low 1.01 | locus YBR021W, strain FUR4, active compounds read low 1.09 | locus YBR023C, strain chs3, active compounds read low 1.02 | locus YBR171W, strain sec66, active compounds read low 1.02 | locus YBR229C, strain ROT2, active compounds read low 0.985 | locus YBR231C, strain swc5, active compounds read low 1.02 | locus YBR279W, strain paf1, active compounds read low 1 | locus YCL011C, strain gbp2, active compounds read low 1.01 | locus YCL016C, strain dcc1, active compounds read low 1.01 | locus YCL029C, strain bik1, active compounds read low 0.979 | locus YCL069W, strain vba3, active compounds read low 1.01 | locus YCR088W, strain abp1, active compounds read low 1.01 | locus YDL005C, strain med2, active compounds read low 1.02 | locus YDL035C, strain GPR1, active compounds read low 0.984 | locus YDL040C, strain nat1, active compounds read low 1.01 | locus YDL074C, strain BRE1, active compounds read low 1.05 | locus YDL101C, strain DUN1, active compounds read low 1.01 | locus YDL134C, strain PPH21, active compounds read low 0.985 | locus YDL185W, strain tfp1, active compounds read low 0.935 | locus YDL192W, strain arf1, active compounds read low 0.981 | locus YDR001C, strain nth1, active compounds read low 1.02 | locus YDR069C, strain doa4, active compounds read low 1.02 | locus YDR101C, strain arx1, active compounds read low 0.988 | locus YDR137W, strain rgp1, active compounds read low 1.01 | locus YDR159W, strain sac3, active compounds read low 1.01 | locus YDR162C, strain NBP2, active compounds read low 0.951 | locus YDR195W, strain ref2 1.01 | locus YDR297W, strain sur2, active compounds read low 1.02 | locus YDR318W, strain mcm21, active compounds read low 0.973 | locus YDR334W, strain swr1, active compounds read low 1.02 | locus YDR335W, strain msn5, active compounds read low 1.01 | locus YDR388W, active compounds read low 0.988 | locus YDR392W, strain spt3, active compounds read low 0.993 | locus YDR502C, strain sam2, active compounds read low 1 | locus YEL003W, strain gim4, active compounds read low 1.03 | locus YEL037C, strain rad23, active compounds read low 1.02 | locus YEL061C, strain CIN8 (second series), active compounds read low 1.01 | locus YEL061C, strain CIN8, active compounds read low 0.971 | locus YER015W, strain faa2, active compounds read low 1 | locus YER016W, strain bim1, active compounds read low 0.987 | locus YER110C, active compounds read low 0.992 | locus YER111C, strain swi4, active compounds read low 1.01 | locus YER155C, strain BEM2 (second series), active compounds read low 1.02 | locus YER155C, strain BEM2, active compounds read low 0.978 | locus YER167W, strain BCK2, active compounds read low 0.991 | locus YFR010W, strain ubp6, active compounds read low 1.01 | locus YGL078C, strain dbp3, active compounds read low 0.936 | locus YGL086W, strain mad1, active compounds read low 0.987 | locus YGL167C, strain pmr1, active compounds read low 1.03 | locus YGL173C, strain kem1, active compounds read low 1.02 | locus YGL227W, strain vid30, active compounds read low 1.02 | locus YGL240W, strain doc1, active compounds read low 1.01 | locus YGL248W, strain PDE1, active compounds read low 0.982 | locus YGL253W, strain hxk2, active compounds read low 1.01 | locus YGR135W, strain pre9, active compounds read low 0.996 | locus YGR229C, strain SMI1, active compounds read low 0.972 | locus YGR252W, strain gcn5, active compounds read low 1.16 | locus YHR013C, strain ard1, active compounds read low 1.02 | locus YHR027C, strain rpn1, active compounds read low 1.01 | locus YHR030C, strain SLT2, active compounds read low 0.985 and 0.986 | locus YHR079C, strain IRE1 (second series), active compounds read low 0.987 | locus YHR079C, strain IRE1, active compounds read low 0.986 | locus YHR094C, strain hxt1, active compounds read low 0.979 | locus YHR129C, strain ARP1, active compounds read low 0.977 | locus YHR142W, strain chs7, active compounds read low 1.01 | locus YHR200W, strain rpn10, active compounds read low 0.983 | locus YIL066C, strain RNR3, active compounds read low 0.977 | locus YIL073C, strain SPO22, active compounds read low 1.04 | locus YIL125W, strain kgd1, active compounds read low 0.944 | locus YIR030C, strain dcg1, active compounds read low 0.977 | locus YJL092W, strain hpr5, active compounds read low 1 | locus YJL095W, strain BCK1 (second series), active compounds read low 1.02 | locus YJL095W, strain BCK1, active compounds read low 1 and 0.986 | locus YJL115W, strain asf1, active compounds read low 1.02 | locus YJL129C, strain trk1, active compounds read low 1.01 | locus YJL134W, strain LCB3, active compounds read low 0.981 | locus YJL154C, strain vps35, active compounds read low 1.01 | locus YJL164C, strain tpk1, active compounds read low 0.997 | locus YJL166W, strain qcr8, active compounds read low 1 | locus YJL168C, strain set2, active compounds read low 0.975 | locus YJL187C, strain SWE1 (second series), active compounds read low 1.01 | locus YJR043C, strain POL32, active compounds read low 0.978 | locus YJR066W, strain TOR1, active compounds read low 0.99
